Bioassay records deposited in PubChem by National Center for Advancing Translational Sciences (NCATS).
GLS inh = qHTS for Inhibitors of Glutaminase (GLS); AID 624170, 2012; GLS enzymatic activity, qHTS titration; Potency, µM (series often up to 45.5 µM), actives largely listed as inhibitors; 410,000 tested, 0.21% active
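Two-point fluorescence kinetic (t0, 30 min RT) for hKGA; glutamate detected via glutamate oxidase–HRP–Amplex Red. Substrate: 1 mM L-glutamine solution; buffer 45 mM KH2PO4, pH 8.2.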
BAZ2B inh = qHTS Assay for Inhibitors of BAZ2B; Bromodomain adjacent to zinc finger domain protein 2B (Homo sapiens), Q9UIF8; AlphaScreen BAZ2B-H3K14Ac peptide displacement; Potency, µM (titrated, usually from 114 µM), most hits filed as inhibitors; 360,000 tested, 4.4% active; AID 504333, 2011; also: nearly all actives have a fitted effect of over 60% in size
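AlphaScreen displacement: compounds (up to 110uM) incubated 30 min at room temperature with a preformed 50 nM BAZ2B/50 nM biotinylated H3K14Ac peptide complex in PBS pH 7.4 with Tween-20. Donor and acceptor beads at 10 ug/mL final added, 20 min light-protected before reading.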
G9a inh = qHTS Assay for Inhibitors of Histone Lysine Methyltransferase G9a; Histone-lysine N-methyltransferase EHMT2 (Homo sapiens), Q96KQ7; G9a H3K9 monomethylation, AlphaScreen, 2 h; Potency, µM (highest dose often 102 µM), most hits filed as inhibitors; 350,000 tested, 8.8% active; AID 504332, 2011; also: nearly all actives have a fitted effect of over 75% in size
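Readings reflect AlphaScreen signal from monomethyl-H3K9 antibody detection. HMT at 20 nM; substrate b-H3K9 500 nM; cofactor SAM 20 uM; 2 h RT reaction; compounds tested as titrations in qHTS with 15 min preincubation.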
HP1b chromo inh = HTS for Inhibitors of HP1-beta Chromodomain Interactions with Methylated Histone Tails. 390,000 tested, 0.56% active. AlphaScreen HP1-beta / biotin-H3K9me3 peptide binding. Chromobox protein homolog 1 (Homo sapiens), P83916. Potency, µM (series often up to 114 µM), hits mostly inhibitors; also: nearly all actives have a fitted effect of over 70% in size
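HP1-beta protein (50 nM final) preincubated 30 min at room temperature with biotinylated H3(1-18)K9me3 peptide (50 nM) in PBS pH 7.4, 0.01% Tween-20, then compound added for 30 min. AlphaScreen streptavidin donor/nickel chelate acceptor beads (10 ug/mL final), 30 min dark, luminescence read.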
JMJD2A Tudor inh = qHTS Assay for Inhibitors of JMJD2A-Tudor Domain; Lysine-specific demethylase 4A (Homo sapiens), O75164; AlphaScreen JMJD2A-Tudor / H3K4me3 peptide binding; Potency, µM (series often up to 114 µM), most hits filed as inhibitors; 390,000 tested, 4.4% active; also: nearly all actives have a fitted effect of over 50% in size
Hits are given with their value; [ ] = remark or other dose. Compounds with a hit are over-represented: about 10% of the library has one in this group of screens. Calls follow the shape of the dose curve; as a rule, active = well fitted curve in the direction sought with a large enough effect; inconclusive = small, poorly fitted or top-dose-only effect, or another doubt; inactive = no such curve, though single readings can be large; an effect the other way counts as inactive or inconclusive.

What do the screens show for `CC1CCCN(C(=O)CCc2nnc(-c3ccc4c(c3)OCO4)o2)C1` (centres undefined)?
GLS inh: inactive; BAZ2B inh: inactive; G9a inh: inactive; HP1b chromo inh: inactive; JMJD2A Tudor inh: inactive

What do the screens show for `Oc1ccc2ccccc2c1/C=N/Nc1ccccc1`?
GLS inh: inactive; BAZ2B inh: inactive; G9a inh: 7.1µM; HP1b chromo inh: inactive; JMJD2A Tudor inh: 50µM

How did Cc1c(CCOC(=O)c2cc([N+](=O)[O-])cc([N+](=O)[O-])c2)sc[n+]1CC(=O)c1ccc(Br)cc1 do in these assays?
GLS inh: inactive; BAZ2B inh: 50µM; G9a inh: 2.5µM; HP1b chromo inh: inactive; JMJD2A Tudor inh: inconclusive

What do the screens show for `CC1(C)CCC(C)(C)NC(=S)N1`?
GLS inh: inactive; BAZ2B inh: inactive; G9a inh: inactive; HP1b chromo inh: inactive; JMJD2A Tudor inh: inactive

What do the screens show for `CC(=O)c1ccc(NC(=O)CSc2ccsc2[N+](=O)[O-])cc1`?
GLS inh: inactive; BAZ2B inh: 35µM; G9a inh: 50µM; HP1b chromo inh: inactive; JMJD2A Tudor inh: inconclusive

What do the screens show for `Cc1nc2c(ccc3nc(NC(=O)c4ccc5c(c4)OCCO5)sc32)s1`?
GLS inh: inactive; BAZ2B inh: inactive; G9a inh: 28µM; HP1b chromo inh: inactive; JMJD2A Tudor inh: inconclusive

What do the screens show for `O=C(CN1CCN(S(=O)(=O)c2cc(Cl)ccc2Cl)CC1)Nc1ccc2c(c1)OCCO2`?
GLS inh: inactive; BAZ2B inh: inactive; G9a inh: 20µM; HP1b chromo inh: inactive; JMJD2A Tudor inh: inactive

What do the screens show for `COCCCNC(=O)c1ccc(N2CCCC2)c(NS(=O)(=O)c2ccc(C)cc2)c1`?
GLS inh: inactive; BAZ2B inh: inconclusive; G9a inh: 7.9µM; HP1b chromo inh: inactive; JMJD2A Tudor inh: inactive

What do the screens show for `CC(c1ccccn1)N(Cc1ccco1)C(=S)Nc1cccc(F)c1` (centres undefined)?
GLS inh: inactive; BAZ2B inh: inactive; G9a inh: inconclusive; HP1b chromo inh: inactive; JMJD2A Tudor inh: inconclusive

How did CCOc1ccc(S(=O)(=O)NCCC(=O)OCC(=O)NC(=O)c2cccn2C)cc1 do in these assays?
GLS inh: inactive; HP1b chromo inh: inactive; JMJD2A Tudor inh: inactive

What do the screens show for `COc1ccc(C(=O)[C@H]2[C@H]3C(=O)N(c4ccc(C)cc4)C(=O)[C@H]3C3C=CC=NN32)cc1` (some centres undefined)?
GLS inh: inactive; BAZ2B inh: 40µM; HP1b chromo inh: inactive; JMJD2A Tudor inh: inactive

How did CCCCCCN1C[C@H](n2cc(-c3ccc(F)cc3)nn2)[C@@H](O)C[C@@H]1c1ccc(Cl)cc1 do in these assays?
GLS inh: inactive

How did O=[N+]([O-])c1cccc(N/N=C/c2ccc(N3CCOCC3)cc2)c1 do in these assays?
GLS inh: inactive; BAZ2B inh: 18µM; G9a inh: 40µM; HP1b chromo inh: 40µM; JMJD2A Tudor inh: 35µM

How did O=[N+]([O-])c1ccccc1-c1ccc(C(=S)N2CCCC2)o1 do in these assays?
GLS inh: inactive; BAZ2B inh: 40µM; G9a inh: 10µM; HP1b chromo inh: inconclusive; JMJD2A Tudor inh: 56µM

Results for O=C1c2ccccc2C(c2nnnn2Cc2ccccc2)N1Cc1cccnc1 (centres undefined) ?
GLS inh: inactive

What do the screens show for `O=C(CSc1ncn(-c2ccccc2)n1)Nc1ccc2c(c1)OCCO2`?
GLS inh: inactive; BAZ2B inh: inactive; G9a inh: inconclusive; HP1b chromo inh: inactive; JMJD2A Tudor inh: inactive

What do the screens show for `CC(=O)OCC1OC(n2cc(F)c(=O)[nH]c2=O)C(OC(C)=O)C1OC(C)=O` (centres undefined)?
GLS inh: inactive; HP1b chromo inh: inactive; JMJD2A Tudor inh: inactive

How did COc1ccc2c(C)cc3n[nH]c(=S)n3c2c1 do in these assays?
GLS inh: inconclusive; BAZ2B inh: inconclusive; G9a inh: 1µM; HP1b chromo inh: inconclusive; JMJD2A Tudor inh: 0.71µM

How did Cc1c(N/N=C(\C#N)C(=O)c2ccccc2)c(=O)n(-c2ccccc2)n1C do in these assays?
GLS inh: inactive; BAZ2B inh: 32µM; G9a inh: inconclusive; HP1b chromo inh: inactive; JMJD2A Tudor inh: 56µM

Results for COc1cccc(-c2nnc(SCC(=O)NCc3ccc4c(c3)OCO4)n2Cc2ccco2)c1 ?
GLS inh: inactive; BAZ2B inh: inconclusive; G9a inh: 45µM; HP1b chromo inh: inactive; JMJD2A Tudor inh: inactive

What do the screens show for `N#CN=c1snc(-c2ccccc2Cl)n1-c1ccccc1Cl`?
HP1b chromo inh: inactive; JMJD2A Tudor inh: inactive

Results for COCCn1nnnc1C(c1ccc(Cl)cc1)N1CCN(C(=O)c2ccco2)CC1 (centres undefined) ?
GLS inh: inactive; BAZ2B inh: inactive; G9a inh: 56.2µM; HP1b chromo inh: inactive; JMJD2A Tudor inh: 44.7µM

Results for CCc1[nH]nc(C(=O)N2CCCC(N3CCN(c4ccccc4C)CC3)C2)c1C (centres undefined) ?
GLS inh: inactive; BAZ2B inh: inactive; G9a inh: inactive; HP1b chromo inh: inactive; JMJD2A Tudor inh: inactive

How did C=CCn1c(C)cc(C(=O)COC(=O)c2cncc(Br)c2)c1C do in these assays?
GLS inh: inactive; BAZ2B inh: inconclusive; G9a inh: 3.16µM; HP1b chromo inh: inactive; JMJD2A Tudor inh: inconclusive

Results for O=C(CN1C(=O)NC2(CCCC2)C1=O)OCCOc1cccc(Cl)c1 ?
GLS inh: inactive; BAZ2B inh: inactive; G9a inh: inactive; HP1b chromo inh: inactive; JMJD2A Tudor inh: inactive

Results for Cc1ccc(-n2nc(C(=O)Nc3ccc(Br)cc3C)c(=O)n(C)c2=O)cc1 ?
GLS inh: inactive; BAZ2B inh: inactive; G9a inh: inactive; HP1b chromo inh: inactive; JMJD2A Tudor inh: inactive

Results for Oc1ccccc1C(=S)N1CCCCC1 ?
GLS inh: inactive; BAZ2B inh: inactive; G9a inh: 10µM; HP1b chromo inh: inactive; JMJD2A Tudor inh: inactive

Results for O=C(NC1CC1)C1Nc2ccc(OC(F)(F)F)cc2C2C=CCC12 (centres undefined) ?
GLS inh: inactive; HP1b chromo inh: inactive; JMJD2A Tudor inh: inactive

Results for CCC(Sc1ncccc1C(=O)O)C(=O)N1CCOCC1 (centres undefined) ?
GLS inh: inactive; BAZ2B inh: inconclusive; G9a inh: inconclusive; HP1b chromo inh: inactive; JMJD2A Tudor inh: 5.62µM
